Measured values as given in ChEMBL document CHEMBL1961873, “Compounds: GSK PKIS; Assays: Nanosyn kinase panel” (2012).

Legend:
[1] = target: High affinity nerve growth factor receptor (Homo sapiens) (UniProt P04629); details: at 1 µM;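 note: each value is the mean percent inhibition of TRKA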
[2] = target: BDNF/NT-3 growth factors receptor (Homo sapiens) (UniProt Q16620); details: at 0.1 µM
[3] = target: BDNF/NT-3 growth factors receptor (Homo sapiens) (UniProt Q16620); details: at 1 µM
[4] = target: NT-3 growth factor receptor (Homo sapiens) (UniProt Q16288); details: at 0.1 µM
[5] = target: NT-3 growth factor receptor (Homo sapiens) (UniProt Q16288); details: at 1 µM
[6] = target: T1, Tyrosine-protein kinase TXK (Homo sapiens) (UniProt P42681); details: at 0.1 µM
T1 sequence (whole entry): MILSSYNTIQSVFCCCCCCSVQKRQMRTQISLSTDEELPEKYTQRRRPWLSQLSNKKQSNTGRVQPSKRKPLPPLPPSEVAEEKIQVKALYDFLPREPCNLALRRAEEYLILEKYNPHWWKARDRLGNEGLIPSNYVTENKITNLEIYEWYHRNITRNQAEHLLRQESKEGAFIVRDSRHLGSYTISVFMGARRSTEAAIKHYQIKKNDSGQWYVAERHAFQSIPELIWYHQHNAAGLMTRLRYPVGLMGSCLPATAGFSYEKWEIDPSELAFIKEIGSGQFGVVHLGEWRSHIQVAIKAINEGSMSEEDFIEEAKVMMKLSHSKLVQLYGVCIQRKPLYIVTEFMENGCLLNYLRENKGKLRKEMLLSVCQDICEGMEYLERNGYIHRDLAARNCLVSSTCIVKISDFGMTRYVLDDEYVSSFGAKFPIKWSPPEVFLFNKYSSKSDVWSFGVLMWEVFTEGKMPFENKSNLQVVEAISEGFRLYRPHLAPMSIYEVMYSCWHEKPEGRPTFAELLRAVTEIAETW

[7] = target: T1, Tyrosine-protein kinase TXK (Homo sapiens); details: at 1 µM
[8] = target: Non-receptor tyrosine-protein kinase TYK2 (Homo sapiens) (UniProt P29597); details: at 0.1 µM;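 note: each value is a mean of the inhibition readings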
[9] = target: T2, Dual specificity protein kinase TTK (Homo sapiens) (UniProt P33981); details: at 1 µM;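 note: reported figures are mean TTK inhibition at 1 µM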
T2 sequence (whole entry): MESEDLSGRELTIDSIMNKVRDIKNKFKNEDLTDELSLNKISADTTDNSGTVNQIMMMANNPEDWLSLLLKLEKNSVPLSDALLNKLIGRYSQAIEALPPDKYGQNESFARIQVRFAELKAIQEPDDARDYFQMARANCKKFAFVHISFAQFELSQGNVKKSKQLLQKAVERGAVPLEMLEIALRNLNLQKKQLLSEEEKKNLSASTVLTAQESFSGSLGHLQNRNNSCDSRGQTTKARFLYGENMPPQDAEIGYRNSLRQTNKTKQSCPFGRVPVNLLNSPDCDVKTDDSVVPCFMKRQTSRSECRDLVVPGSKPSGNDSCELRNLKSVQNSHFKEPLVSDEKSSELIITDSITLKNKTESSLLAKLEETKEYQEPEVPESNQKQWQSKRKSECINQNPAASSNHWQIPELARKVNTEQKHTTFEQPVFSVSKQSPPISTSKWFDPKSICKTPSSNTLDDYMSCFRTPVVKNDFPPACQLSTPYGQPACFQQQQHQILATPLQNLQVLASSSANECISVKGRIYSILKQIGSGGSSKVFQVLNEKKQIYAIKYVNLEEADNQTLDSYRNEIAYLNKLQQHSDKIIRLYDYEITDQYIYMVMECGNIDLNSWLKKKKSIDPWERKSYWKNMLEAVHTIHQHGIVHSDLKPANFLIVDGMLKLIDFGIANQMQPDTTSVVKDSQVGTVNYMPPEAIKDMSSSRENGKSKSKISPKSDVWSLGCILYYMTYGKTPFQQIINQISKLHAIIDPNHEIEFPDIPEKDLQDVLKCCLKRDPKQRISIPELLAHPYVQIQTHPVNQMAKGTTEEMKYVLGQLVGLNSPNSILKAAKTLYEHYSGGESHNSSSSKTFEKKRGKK

[10] = target: T3, Aurora kinase A (Homo sapiens) (UniProt O14965); details: at 0.1 µM
T3 sequence (whole entry): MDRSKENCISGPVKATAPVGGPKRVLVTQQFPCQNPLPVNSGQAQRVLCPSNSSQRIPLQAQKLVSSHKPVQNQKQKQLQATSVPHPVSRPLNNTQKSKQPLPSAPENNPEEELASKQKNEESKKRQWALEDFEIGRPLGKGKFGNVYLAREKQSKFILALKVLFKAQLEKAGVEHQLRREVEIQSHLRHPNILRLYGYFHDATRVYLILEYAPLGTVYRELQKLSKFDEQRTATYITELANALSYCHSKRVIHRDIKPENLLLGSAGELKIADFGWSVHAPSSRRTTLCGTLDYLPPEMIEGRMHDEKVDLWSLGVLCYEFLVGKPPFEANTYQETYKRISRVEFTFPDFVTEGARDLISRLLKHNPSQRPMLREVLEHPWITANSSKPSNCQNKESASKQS

[11] = target: T3, Aurora kinase A (Homo sapiens); details: at 1 µM
[12] = target: Aurora kinase B (Homo sapiens) (UniProt Q96GD4); details: at 0.1 µM
[13] = target: Aurora kinase B (Homo sapiens) (UniProt Q96GD4); details: at 1 µM
[14] = target: T4, Aurora kinase C (Homo sapiens) (UniProt Q9UQB9); details: at 0.1 µM
T4 sequence (whole entry): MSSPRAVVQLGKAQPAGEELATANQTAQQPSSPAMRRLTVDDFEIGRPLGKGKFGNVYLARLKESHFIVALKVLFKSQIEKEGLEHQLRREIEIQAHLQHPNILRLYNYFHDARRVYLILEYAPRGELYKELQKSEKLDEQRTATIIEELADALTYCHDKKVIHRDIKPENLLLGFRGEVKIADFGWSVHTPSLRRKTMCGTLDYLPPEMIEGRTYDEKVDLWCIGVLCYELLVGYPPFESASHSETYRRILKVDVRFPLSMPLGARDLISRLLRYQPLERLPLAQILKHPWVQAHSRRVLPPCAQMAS

[15] = target: T4, Aurora kinase C (Homo sapiens); details: at 1 µM
[16] = target: Serine/threonine-protein kinase 10 (Homo sapiens) (UniProt O94804); details: at 0.1 µM
[17] = target: Serine/threonine-protein kinase 10 (Homo sapiens) (UniProt O94804); details: at 1 µM
[18] = target: T5, Mitogen-activated protein kinase kinase kinase kinase 2 (Homo sapiens) (UniProt Q12851); details: at 0.1 µM
T5 sequence (whole entry): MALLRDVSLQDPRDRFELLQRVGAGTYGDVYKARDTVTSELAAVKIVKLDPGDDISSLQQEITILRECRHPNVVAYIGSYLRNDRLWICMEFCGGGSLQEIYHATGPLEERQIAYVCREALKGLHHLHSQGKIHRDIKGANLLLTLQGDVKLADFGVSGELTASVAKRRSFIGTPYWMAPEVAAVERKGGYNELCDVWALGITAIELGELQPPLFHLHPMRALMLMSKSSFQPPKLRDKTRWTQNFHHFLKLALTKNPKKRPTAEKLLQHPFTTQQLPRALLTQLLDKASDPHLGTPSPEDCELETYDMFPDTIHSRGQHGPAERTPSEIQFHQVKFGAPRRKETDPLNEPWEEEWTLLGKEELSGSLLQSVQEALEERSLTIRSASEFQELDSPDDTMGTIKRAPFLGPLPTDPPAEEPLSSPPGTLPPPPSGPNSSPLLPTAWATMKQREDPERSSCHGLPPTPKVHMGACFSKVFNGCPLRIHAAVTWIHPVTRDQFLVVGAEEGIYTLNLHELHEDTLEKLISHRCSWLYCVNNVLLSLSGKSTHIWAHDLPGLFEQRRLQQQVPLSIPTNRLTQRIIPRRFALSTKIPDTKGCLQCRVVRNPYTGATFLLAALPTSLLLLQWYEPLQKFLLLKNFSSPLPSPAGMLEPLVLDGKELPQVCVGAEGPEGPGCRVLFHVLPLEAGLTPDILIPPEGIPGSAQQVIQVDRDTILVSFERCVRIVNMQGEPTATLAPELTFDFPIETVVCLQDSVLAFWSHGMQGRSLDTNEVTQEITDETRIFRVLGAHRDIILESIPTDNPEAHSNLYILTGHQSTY

[19] = target: T5, Mitogen-activated protein kinase kinase kinase kinase 2 (Homo sapiens); details: at 1 µM
[20] = target: Mitogen-activated protein kinase kinase kinase kinase 4 (Homo sapiens) (UniProt O95819); details: at 0.1 µM
Sequence of Mitogen-activated protein kinase kinase kinase kinase 4 (Homo sapiens) (O95819 2-1239 limits assumed): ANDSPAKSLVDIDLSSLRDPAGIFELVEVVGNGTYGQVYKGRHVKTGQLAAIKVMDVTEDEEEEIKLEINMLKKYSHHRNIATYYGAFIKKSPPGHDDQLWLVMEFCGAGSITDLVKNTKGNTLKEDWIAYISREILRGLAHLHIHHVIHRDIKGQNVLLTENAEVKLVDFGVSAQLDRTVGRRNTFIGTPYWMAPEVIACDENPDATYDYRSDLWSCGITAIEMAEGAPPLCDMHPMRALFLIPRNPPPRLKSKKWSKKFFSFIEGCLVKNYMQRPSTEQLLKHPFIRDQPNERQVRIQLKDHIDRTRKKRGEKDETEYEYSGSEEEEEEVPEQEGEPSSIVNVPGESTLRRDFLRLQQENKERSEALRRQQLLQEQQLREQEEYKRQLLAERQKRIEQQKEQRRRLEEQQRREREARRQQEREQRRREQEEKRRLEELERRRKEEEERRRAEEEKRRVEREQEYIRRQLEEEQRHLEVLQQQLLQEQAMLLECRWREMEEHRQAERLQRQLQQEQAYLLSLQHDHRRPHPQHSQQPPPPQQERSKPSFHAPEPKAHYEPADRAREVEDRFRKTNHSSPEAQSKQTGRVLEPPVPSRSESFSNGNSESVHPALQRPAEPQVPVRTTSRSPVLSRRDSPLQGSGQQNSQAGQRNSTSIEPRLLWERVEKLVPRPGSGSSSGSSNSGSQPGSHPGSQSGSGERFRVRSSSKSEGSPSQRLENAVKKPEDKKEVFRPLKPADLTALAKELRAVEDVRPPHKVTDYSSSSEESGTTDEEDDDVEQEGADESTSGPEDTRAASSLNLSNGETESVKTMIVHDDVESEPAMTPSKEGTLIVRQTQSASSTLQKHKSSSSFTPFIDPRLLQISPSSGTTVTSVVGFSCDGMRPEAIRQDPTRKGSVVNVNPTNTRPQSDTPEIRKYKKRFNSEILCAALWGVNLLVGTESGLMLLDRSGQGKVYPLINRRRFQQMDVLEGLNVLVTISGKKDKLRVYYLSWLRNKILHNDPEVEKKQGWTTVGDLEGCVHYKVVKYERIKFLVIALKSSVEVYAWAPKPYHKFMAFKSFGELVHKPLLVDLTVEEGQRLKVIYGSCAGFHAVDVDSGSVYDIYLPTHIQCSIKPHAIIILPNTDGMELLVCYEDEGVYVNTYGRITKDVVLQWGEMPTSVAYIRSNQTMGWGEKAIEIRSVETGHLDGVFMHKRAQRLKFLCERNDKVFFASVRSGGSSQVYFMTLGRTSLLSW

Sequence of High affinity nerve growth factor receptor (Homo sapiens) (P04629 33-796 limits assumed): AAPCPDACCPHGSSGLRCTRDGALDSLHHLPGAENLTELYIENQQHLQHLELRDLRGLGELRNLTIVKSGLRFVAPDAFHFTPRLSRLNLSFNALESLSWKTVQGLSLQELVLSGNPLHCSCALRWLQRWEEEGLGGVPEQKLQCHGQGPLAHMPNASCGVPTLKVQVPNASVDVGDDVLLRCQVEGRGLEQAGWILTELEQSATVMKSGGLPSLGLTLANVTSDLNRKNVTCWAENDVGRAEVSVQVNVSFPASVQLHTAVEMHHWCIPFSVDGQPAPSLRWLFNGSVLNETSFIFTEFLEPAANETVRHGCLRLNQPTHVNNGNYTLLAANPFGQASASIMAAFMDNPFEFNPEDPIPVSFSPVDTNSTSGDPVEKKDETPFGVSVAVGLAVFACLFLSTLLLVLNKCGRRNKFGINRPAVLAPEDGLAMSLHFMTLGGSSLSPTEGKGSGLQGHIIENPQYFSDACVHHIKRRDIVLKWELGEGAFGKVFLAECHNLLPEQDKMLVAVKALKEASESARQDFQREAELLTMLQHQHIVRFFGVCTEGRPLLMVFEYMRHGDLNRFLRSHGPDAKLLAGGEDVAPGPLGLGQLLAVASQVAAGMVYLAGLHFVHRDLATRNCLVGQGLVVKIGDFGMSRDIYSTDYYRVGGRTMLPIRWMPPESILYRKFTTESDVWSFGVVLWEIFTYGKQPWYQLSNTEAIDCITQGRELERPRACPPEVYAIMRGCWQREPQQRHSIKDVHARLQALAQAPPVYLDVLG
Sequence of NT-3 growth factor receptor (Homo sapiens) (Q16288 32-839 limits assumed): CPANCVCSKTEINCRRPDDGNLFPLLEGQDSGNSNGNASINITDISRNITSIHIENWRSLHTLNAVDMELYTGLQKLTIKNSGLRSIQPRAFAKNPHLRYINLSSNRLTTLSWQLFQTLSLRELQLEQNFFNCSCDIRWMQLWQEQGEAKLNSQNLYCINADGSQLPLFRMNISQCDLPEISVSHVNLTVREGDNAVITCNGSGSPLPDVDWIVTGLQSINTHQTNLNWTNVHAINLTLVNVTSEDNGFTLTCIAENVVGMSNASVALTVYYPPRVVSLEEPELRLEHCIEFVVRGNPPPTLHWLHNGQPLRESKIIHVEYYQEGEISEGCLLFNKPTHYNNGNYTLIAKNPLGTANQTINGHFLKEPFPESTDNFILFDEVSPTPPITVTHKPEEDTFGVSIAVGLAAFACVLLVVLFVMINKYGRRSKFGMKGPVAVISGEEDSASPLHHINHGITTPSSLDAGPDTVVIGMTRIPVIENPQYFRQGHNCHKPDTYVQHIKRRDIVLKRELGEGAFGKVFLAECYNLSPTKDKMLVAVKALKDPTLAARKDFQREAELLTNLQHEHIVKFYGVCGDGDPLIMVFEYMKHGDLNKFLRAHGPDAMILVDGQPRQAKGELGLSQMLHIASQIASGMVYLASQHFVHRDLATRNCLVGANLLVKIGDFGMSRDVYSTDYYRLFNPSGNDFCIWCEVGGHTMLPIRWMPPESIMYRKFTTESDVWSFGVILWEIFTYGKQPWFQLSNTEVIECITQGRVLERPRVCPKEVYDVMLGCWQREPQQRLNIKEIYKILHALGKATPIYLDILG
Sequence of Non-receptor tyrosine-protein kinase TYK2 (Homo sapiens) (P29597 whole entry): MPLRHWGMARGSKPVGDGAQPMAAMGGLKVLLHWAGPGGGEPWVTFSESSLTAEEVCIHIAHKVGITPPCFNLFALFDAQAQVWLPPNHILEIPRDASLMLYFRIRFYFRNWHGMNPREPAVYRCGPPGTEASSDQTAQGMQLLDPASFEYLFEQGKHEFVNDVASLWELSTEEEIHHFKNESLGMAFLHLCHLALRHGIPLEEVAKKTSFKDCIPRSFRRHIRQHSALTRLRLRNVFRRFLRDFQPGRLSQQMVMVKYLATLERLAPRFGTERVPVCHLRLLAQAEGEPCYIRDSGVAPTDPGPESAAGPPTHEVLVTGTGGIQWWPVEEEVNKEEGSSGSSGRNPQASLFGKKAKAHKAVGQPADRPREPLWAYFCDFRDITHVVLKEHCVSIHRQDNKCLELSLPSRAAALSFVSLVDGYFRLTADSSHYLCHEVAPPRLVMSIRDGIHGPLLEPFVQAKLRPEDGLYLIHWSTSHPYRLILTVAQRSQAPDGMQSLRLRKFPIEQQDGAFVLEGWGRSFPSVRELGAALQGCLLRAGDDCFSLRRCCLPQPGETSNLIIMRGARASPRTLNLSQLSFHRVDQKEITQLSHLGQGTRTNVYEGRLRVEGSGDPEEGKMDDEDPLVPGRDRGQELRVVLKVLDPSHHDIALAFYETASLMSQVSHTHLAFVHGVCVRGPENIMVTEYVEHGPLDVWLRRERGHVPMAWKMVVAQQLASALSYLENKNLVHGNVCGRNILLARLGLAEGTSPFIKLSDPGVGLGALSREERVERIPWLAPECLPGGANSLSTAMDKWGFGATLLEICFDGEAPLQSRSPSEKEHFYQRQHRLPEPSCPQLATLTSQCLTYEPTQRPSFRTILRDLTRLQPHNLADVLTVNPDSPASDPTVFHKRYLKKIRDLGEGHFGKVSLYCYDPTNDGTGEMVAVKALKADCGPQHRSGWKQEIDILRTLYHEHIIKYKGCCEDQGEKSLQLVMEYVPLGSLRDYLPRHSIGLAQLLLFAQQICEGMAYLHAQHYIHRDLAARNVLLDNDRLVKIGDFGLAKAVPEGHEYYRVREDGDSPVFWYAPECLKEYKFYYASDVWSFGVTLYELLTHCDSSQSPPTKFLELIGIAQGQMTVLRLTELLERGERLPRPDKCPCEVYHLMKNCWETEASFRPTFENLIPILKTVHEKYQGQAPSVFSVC
Sequence of Serine/threonine-protein kinase 10 (Homo sapiens) (O94804 whole entry, looked up): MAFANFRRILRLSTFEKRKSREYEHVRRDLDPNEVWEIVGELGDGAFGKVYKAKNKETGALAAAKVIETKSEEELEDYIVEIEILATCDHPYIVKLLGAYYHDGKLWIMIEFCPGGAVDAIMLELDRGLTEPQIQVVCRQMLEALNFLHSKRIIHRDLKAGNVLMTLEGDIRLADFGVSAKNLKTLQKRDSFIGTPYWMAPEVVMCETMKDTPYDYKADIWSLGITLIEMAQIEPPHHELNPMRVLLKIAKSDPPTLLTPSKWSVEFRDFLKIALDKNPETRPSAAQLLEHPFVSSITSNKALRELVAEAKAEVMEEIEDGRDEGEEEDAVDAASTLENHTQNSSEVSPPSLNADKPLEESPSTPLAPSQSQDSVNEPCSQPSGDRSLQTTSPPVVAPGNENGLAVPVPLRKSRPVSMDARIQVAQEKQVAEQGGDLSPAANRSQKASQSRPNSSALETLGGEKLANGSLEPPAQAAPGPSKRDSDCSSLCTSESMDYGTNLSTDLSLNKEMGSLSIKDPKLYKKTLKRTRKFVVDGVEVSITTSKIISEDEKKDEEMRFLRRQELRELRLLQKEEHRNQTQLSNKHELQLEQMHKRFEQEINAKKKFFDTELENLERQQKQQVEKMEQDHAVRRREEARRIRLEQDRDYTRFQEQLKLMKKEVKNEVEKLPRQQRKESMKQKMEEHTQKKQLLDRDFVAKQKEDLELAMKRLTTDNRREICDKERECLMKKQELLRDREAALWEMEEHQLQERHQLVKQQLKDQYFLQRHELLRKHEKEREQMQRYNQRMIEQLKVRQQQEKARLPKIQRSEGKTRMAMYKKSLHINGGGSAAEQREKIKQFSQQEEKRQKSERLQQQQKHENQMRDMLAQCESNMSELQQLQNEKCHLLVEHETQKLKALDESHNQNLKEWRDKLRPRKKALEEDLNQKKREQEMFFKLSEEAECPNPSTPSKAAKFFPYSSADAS

SMILES | inhibition [1] | inhibition [2] | inhibition [3] | inhibition [4] | inhibition [5] | inhibition [6] | inhibition [7] | inhibition [8] | inhibition [9] | inhibition [10] | inhibition [11] | inhibition [12] | inhibition [13] | inhibition [14] | inhibition [15] | inhibition [16] | inhibition [17] | inhibition [18] | inhibition [19] | inhibition [20]
Cc1nn(C)c2cc(N(C)c3ccnc(Nc4cccc(S(N)(=O)=O)c4)n3)ccc12 | 6.3% | 2.64% | 11.7% | 2.83% | 12.3% | 53.5% | 79.2% | -1.02% | 26.4% | 20% | 89.8% | 7.86% | 47.5% | 13.3% | 93% | 13.3% | 51.4% | 7.42% | 30.9% | 53.7%
COc1cc(C=NNc2ncnc3c2cnn3-c2ccccc2)ccc1O | 14.3% | 5.2% | 33.1% | 5.23% | 34.6% | 3.66% | 5.94% | -0.09% | 10.5% | 23% | 94% | 11.5% | 56.8% | 9.9% | 88.3% | 5.58% | 26.1% | 4.63% | 19.3% | 28.1%
Cc1cccc(-c2n[nH]cc2-c2ccc3ncccc3n2)n1 | -0.2% | -0.22% | 0.79% | 0.22% | -0.92% | 1.27% | 2.32% | -0.15% | 3.31% | 2.76% | 2.37% | -1.18% | 4.2% | 0.3% | -2.95% | 3.36% | 7.9% | 1.72% | 0.72% | 5.33%
Nc1nc(-c2ccccn2)c(-c2ccc3ncccc3n2)s1 | 1.12% | 2.11% | 2.56% | 1.67% | 4.07% | 2.05% | 3.04% | -3.74% | 7.95% | 2.15% | 9.43% | 1.61% | 8.29% | 2.42% | – | 2.91% | 5.82% | 0.08% | 2.92% | 5.35%
CNC(=O)c1cncc(/C=C/c2c(Cl)cccc2Cl)c1 | 6.89% | 2.99% | 4.39% | 2.24% | 2.7% | 5.28% | 22.7% | -2.78% | 18.3% | 0.59% | 0.47% | -2.93% | 2.43% | -4.44% | 0.68% | 6.82% | 10.6% | 1.03% | 2.47% | 8.94%
NS(=O)(=O)c1cccc(-c2ccc3c(NC(=O)C4CC4)n[nH]c3c2)c1 | 1.21% | 0.07% | 2.04% | 0.11% | 3.65% | -2.48% | -2.41% | 0.42% | 2.12% | -1.3% | 14.4% | 1.82% | 1.24% | -1.44% | 2.43% | 1.33% | 7.09% | 2.11% | 7.37% | 1.63%
Cc1ccc(NC(=O)c2ccnc(N3CCCC3)c2)cc1-c1ccc(C(=O)NCC2CC2)cc1 | 2.28% | 3.47% | 1.15% | 3.16% | 3.39% | -1.04% | 0.09% | -3.05% | 16.9% | 0.15% | 4.67% | 1.95% | 6.5% | -0.41% | 7.12% | 3.49% | 7.84% | 3.82% | 13.5% | 10%
